From PubChem BioAssay (Tox21)
Records with an inconclusive call do not appear. A number with no mark means an inactive call. The call rests on the fitted dose curve; in most records, active means well fitted activation curve with a large enough effect in the signal ratio in the repeat runs (not every such curve was filed as active); inconclusive means weak or mixed curves, or effect the other way; inactive means flat fitted curve, though single readings scatter; the % refers to the signal ratio.

Test: qHTS assay to identify small molecule agonists of the endoplasmic reticulum stress response signaling pathway (AID 1159516)
Conditions: ESRE-bla HeLa, ER stress beta-lactamase reporter, 5 h; series mostly up to 61 µM; activation: at the top concentration
Description: National Center for Advancing Translational Sciences [NCATS]
NIH Chemical Genomics Center [NCGC]
U.S. Environmental Protection Agency [EPA]
National Institutes of Environmental Health Sciences [NIEHS]
National Toxicology Program [NTP]
U.S. Food and Drug Administration [FDA]
Endoplasmic Reticulum (ER) plays an important role in cellular signaling, protein folding/maturation, stress response, lipid biosynthesis, calcium storage and release etc. Under stress conditions, proteins in ER misfold or unfold, and leading to the expression of ER stress responsive genes. ER stress has been associated with a variety of pathophysiological conditions such as cancer, inflammation, neurodegenerative diseases, diabetes, ischemic heart disease etc. To identify the compounds that induce ER stress response, an ER stress reporter cell line, CellSensor ESRE-bla HeLa (Life Technologies, Carlsbad, CA) containing a beta-lactamase reporter gene under control of the Endoplasmic reticulum Stress Response Element (ESRE) was used to screen Tox21 10K compound library.
Tox21 Assay Protocol Summary:
ESRE-bla HeLa cells were dispensed at 1,500 cells/6 uL of assay medium per well into black wall/clear-bottom 1536-well plates using a Multidrop Combi (ThermoFisher Scientific, Waltham, MA) dispenser. After the assay plates were incubated at 37 C and 5% CO2 for an overnight, 23 nL of compounds dissolved in DMSO, positive controls or DMSO only was transferred to the assay plate by a Pintool station (Kalypsys, San Diego, CA). The assay plates were incubated at 37 C and 5% CO2 for 5 hr. One uL of LiveBLAzer B/G FRET substrate (Life Technologies) was added using a Flying Reagent Dispenser (Aurora Discovery, San Diego, CA) and the plates were incubated at room temperature for 2 hr. Fluorescence intensity (405 nm excitation, 460 nm and 530 nm emissions) was measured using an Envision plate reader (PerkinElmer, Shelton, CT).
On the % scale 0 is the no-effect control and ±100 the full control effect.

Row | Structure (SMILES) | activation
1 | O=S(=O)(O)c1cccc2ccccc12 | -0.152%
2 | CCCCCC(=O)OCCc1ccccc1 | 1.65%
3 | CC(C)C(=O)OC(=O)C(C)C | -1.8%
4 | C[N+]1(C)[C@@H]2CC(OC(=O)[C@H](CO)c3ccccc3)C[C@H]1[C@@H]1O[C@@H]12 (stereo not given in full) | -5.63%
5 | CN1CC(=O)N/C1=N/C(=O)Nc1cccc(Cl)c1 | 1.9%
6 | CC1=NS(=O)(=O)c2cc(Cl)ccc2N1 | -1.68%
7 | CCN[C@H]1C[C@H](C)S(=O)(=O)c2sc(S(N)(=O)=O)cc21 | 1.42%
8 | [Ca+2] | 0.711%
9 | C=CCCCCCCCCC(=O)OCC | -1.06%
10 | CC(=O)C1CCCCC1=O (stereo not given) | -1.71%
11 | CCN(C=O)CC | -1.22% [at 78.8 µM]
12 | CN1CCN(c2cc3c(nn2)Oc2ccccc2N3C)CC1 | 2.92% [at 28.5 µM]
13 | CCC(=O)OCc1ccccc1 | 4.69%
14 | CCCCc1nc(Cl)c(CO)n1Cc1ccc(-c2ccccc2-c2nn[nH]n2)cc1 | -2.26%
15 | C1CCC2=NCCCN2CC1 | -1.88%
16 | OCCCCCO | 2.83% [at 78.8 µM]
17 | NC(=O)Cc1cccc2ccccc12 | -3.07%
18 | Cc1cc(C)c(N=Nc2c(O)c(S(=O)(=O)O)cc3cc(S(=O)(=O)O)ccc23)cc1C | -3.13% [at 6.95 µM]
19 | CCCCN(CCC(=O)OCC)C(C)=O | -0.62%
20 | FB(F)F | -6% [at 78.8 µM]

Row | Structure (SMILES) | activation
21 | COc1cc(C(=O)OC(COCCC(C)C)CN2CCOCC2)cc(OC)c1OC (stereo not given) | 1.25%
22 | Cc1nc2ccc(CN(C)c3ccc(C(=O)N[C@@H](CCC(=O)O)C(=O)O)s3)cc2c(=O)[nH]1 | -1%
23 | O=S(=O)(O)c1cc(O)c(O)c(S(=O)(=O)O)c1 | -0.595%
24 | CCN1CCOCC1 | -0.0403%
25 | CC[C@H]1OC(=O)[C@H](C)[C@@H](O[C@H]2C[C@@](C)(OC)[C@@H](O)[C@H](C)O2)[C@H](C)[C@@H](O[C@@H]2O[C@H](C)C[C@H](N(C)C)[C@H]2O)[C@](C)(OC)C[C@@H](C)C(=O)[C@H](C)[C@@H](O)[C@]1(C)O | -1.75% [at 78.8 µM]
26 | CCCCCC(C)N (stereo not given) | 0.0591%
27 | CC(C)(N)C#N | 0.0877% [at 78.8 µM]
28 | CCCC(=O)O[C@]1(C(=O)CC)CC[C@H]2[C@@H]3CCC4=CC(=O)CC[C@]4(C)[C@H]3[C@@H](O)C[C@@]21C | -3.78%
29 | COc1cccc(OC)c1C(=O)N[C@@H]1C(=O)N2[C@@H]1SC(C)(C)[C@@H]2C(=O)O | -0.237%
30 | CCCO[Si](OCCC)(OCCC)OCCC | 1.43%
31 | CCN[C@@H]1C[C@H](N)[C@@H](OC2OC(CN)=CCC2N)[C@H](O)[C@H]1O[C@H]1OC[C@](C)(O)[C@H](NC)[C@H]1O (stereo not given in full) | 0.974% [at 0.628 µM]
32 | C=CN1CCCCCC1=O | 0.493%
33 | C=CC(=O)OCCCl | -3.49% [at 78.8 µM]
34 | Nc1ccncc1N | 5.11%
35 | CCCc1nn(C)c2c(=O)[nH]c(-c3cc(S(=O)(=O)N4CCN(C)CC4)ccc3OCC)nc12 | 2.33%
36 | CC(C#N)(CCC(=O)O)N=NC(C)(C#N)CCC(=O)O (stereo not given) | 1.82%
37 | O=C(O)c1cc(C(=O)O)cc(C(=O)O)c1 | -3.02% [at 78.8 µM]
38 | CCC(C(=O)NC(=O)NC(C)=O)c1ccccc1 (stereo not given) | -0.198%
39 | CCCCOC(=O)CCC(C)=O | -6.54%
40 | NC(=O)N[C@@H](CCC(=O)O)C(=O)O | 3.08%
